# Source: the supplement of paper PMC11417369
# ± gives the standard deviation of the averaged measurements. In all, about 25,000 sequences were measured (“ln(normalized median fluorescence intensity)”: median about 8.9, highest 2% from about 10 on). The full list was thinned out, with the highest values kept by preference.
# Tested on: PfAP2-LT AP2 domain (GST-tagged)
# Assay: gcPBM binding intensity (ln(normalized median fluorescence intensity)); higher = stronger DNA binding
# How it was run: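 An Agilent 4 × 180k array carrying primer-extended double-stranded 36-bp intergenic genomic probes and negative controls received GST-tagged P. falciparum DNA-binding domains expressed in E. coli, about 25 μg on average, for 1 h. The binding buffer contained 1× PBS, 1% milk, 0.2 mg/ml BSA, 0.5% salmon testes DNA and 0.03% Triton X-100. Binding intensity is the top Masliner-normalised natural-log median intensity across replicate spots of either probe orientation, read after Alexa488 anti-GST antibody staining and a 488 nm scan.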
row,Sequence,gcPBM binding intensity (ln)
1,CACCCATACAGACATACACACACATATATATTAATA [CACACA_site8077],9.67 ± 0.27
2,AAAATACATAAACACACACACACACCGATATATATA [CACACA_site9186],10.43 ± 0.092
3,TATACACCCTAAAATACACACACACCCACCCATATA [CACACA_site9380],10.06 ± 0.078
4,CAATAATATATATATTGTACATTTTTTTTTATTATT [XGTACX_site3149],8.7 ± 0.38
5,TATATATATATATGTACACACACACCGATAAATAAA [CACACA_site8041],9.69 ± 0.15
6,TATCATAAAATATGTAGTACGTATATATATAAAAAT [XGTACX_site5455],8.97 ± 0.41
7,AAAGAAAAAAAAAAAAAAAAAAAAAAAATTATACAT [CACACA_negctrl_site7],8.45 ± 0.64
8,GTTTTGTACATATTCTCACACATATAAAAATACCCA [CACACA_site4446],8.77 ± 0.42
9,AAAAAAAACAAATACACACGCACACCGAAAAAAAAA [CACACA_site803],9.6 ± 0.39
10,TGGAACCTTTAAAATACACACCCAAATCCTTTGAAA [CACACA_site7671],8.69 ± 0.35
11,CACAAAAGTAAGCACGCACACACAACCTGAAATAAA [CACACA_site166],9.59 ± 0.44
12,AAAAGGAACAGACACACACACATATATAAATATGTA [CACACA_site7656],9.8 ± 0.42
13,CAAGAAAATGGACACACACACATATATATATATATA [CACACA_site6010],10.37 ± 0.092
14,AAAAAGAAATATTTATGTACATAATAATAATATTTT [XGTACX_site4693],8.63 ± 0.44
15,TGTTTTTTATATTACTGTACATGTTTTGGAATAATA [XGTACX_site4716],8.75 ± 0.4
16,TTTAAACAAGGATCCACACACCCCAAAAAAAAAAGA [CACACA_site680],9.26 ± 0.4
17,AATATTTTTATATATATACACACTTACATATATATA [CACACA_site3609],8.91 ± 0.4
18,AGAATAAAAAGGAACACACACACACCCATATATATA [CACACA_site3590],10.1 ± 0.5
19,TGAACTCACGAGCACACACACACATATATATATATA [CACACA_site8248],10.3 ± 0.25
20,TTTTTTTTTTTGTGGGTGCGTTTATAAAAACAGGAA,8.42 ± 0.33
21,CAAATACAGAAACACACACACATATACATATATATA [CACACA_site3498],9.77 ± 0.19
22,CAAAGACACAAACACACACACACATACATACATACA [CACACA_site453],10.3 ± 0.42

row,Sequence,gcPBM binding intensity (ln)
1,ATAACAATTATTTGTCGACACACGTATATGTTATTT [CACACA_site1766],9.41 ± 0.38
2,AAATATAATAAAATGACACACGCATATATATATATA [CACACA_site8900],9.775 ± 0.064
3,ATAGTTACACGCCAAAAAAAAAAAAAAAAAAAAAAA [CACACA_negctrl_site1133],8.21 ± 0.42
4,TGAAAATATTTTATATGTACATATATTATCAATACA [XGTACX_site92],8.64 ± 0.38
5,ATTATTTTTTTTGAAGTGCAATATTATTTTTAATCA,8.46 ± 0.45
6,AGTACAGACATAGACACACACACACCCATAAAAAAA [CACACA_site1515],9.99 ± 0.45
7,AAAAAAAAAATATACACACACATATAAATATAAATA [CACACA_site7574],9.34 ± 0.42
8,CTATAAAAATATAATTGTACAAATTTTTATATCTTA [XGTACX_site7722],8.35 ± 0.45
9,AATAAAAAGGAACACACACACACACCGATATATATA [CACACA_site5895],10.08 ± 0.085
10,GATGCACTTTAAAAATGTACTTATACCTTTAATTGT [XGTACX_site6395],8.76 ± 0.41
11,CATATAAAAATGTGCACACACACACCGATATATATT [CACACA_site4940],9.95 ± 0.17
12,AACAATATATTGATATTATTTTAAGTGATTATATAT [XGTACX_negctrl_site205],8.57 ± 0.33
13,ATAATTAGGGTGTATTTCATTTCATTTCATTTTATT [CACACA_negctrl_site1418],9.04 ± 0.4
14,AACAACTATTAATTTACACACATGTATTTATTTTAC [CACACA_site5683],9.3 ± 0.4
15,AGAAAAAAAAAACACACACACACACCCTCAATATAA [CACACA_site39],10.1 ± 0.11
16,TATATTATTTTATATTGTACATACCAAATATTATAT [XGTACX_site1693],8.68 ± 0.41
17,TATATCTATAATATTACACACATATATTTATATTTT [CACACA_site7595],8.95 ± 0.33
18,TGTGTATAAATATACACACACATATAAATATTTTAA [CACACA_site7005],9.09 ± 0.35
19,AATCCACAAAGACACACACACACATATATATATATA [CACACA_site1269],10.2 ± 0.23
20,TATATATATATATATGTGCACATTTATTGCCTTTGC,10.11 ± 0.071
21,TTTGTCATTTTATTATGTACTCAGCATATAGGGGGG [XGTACX_site505],10.3 ± 0.33
22,ATAAAATGAACAAACACACACACATATATTTATATA [CACACA_site7181],9.84 ± 0.16

row,Sequence,gcPBM binding intensity (ln)
1,TTTTAAATATGCAGATGTACATTATAATGTTTTATT [XGTACX_site2079],8.87 ± 0.47
2,TTTGAAATATATTTAGTGCATATATATTGATTATAA [GTGCAC_site9604],8.39 ± 0.38
3,TATATAAATAGATACACACATACATACATACATACA [CACACA_site260],9.61 ± 0.37
4,GTTCATAAATTAAACACACACACACCCCTGGATACC [CACACA_site3331],10.13 ± 0.085
5,GGAAAAACCATTCGCACACACACATAATATATAATA [CACACA_site1424],9.71 ± 0.31
6,AGCACAAGCACAAGCACACATTTATATATAAATACA [CACACA_site4642],9.1 ± 0.47
7,CACATACACATACACATACACACGCATAGAAACATA [CACACA_site2136],9.71 ± 0.28
8,TACGAAATCATATGTACACACACATATATATATATA [CACACA_site5216],9.8 ± 0.14
9,TCAAAGCACACATACACACACATATAGATTTATATA [CACACA_site6272],9.73 ± 0.16
10,TCATCATATTATATATGTACATATATAATAATTTAT [XGTACX_site1625],8.62 ± 0.42
11,CATACAGATGGACACACACACACACCCACAGACAAA [CACACA_site4431],9.93 ± 0.36
12,ATAAATACTAGGCACACACACATATAGATTTATATA [CACACA_site7064],9.77 ± 0.47
13,ATATTTATGGAATATACACACATGTATAATTACATA [CACACA_site7045],8.83 ± 0.4
14,AAAAAAAAAATATATATATATATATATATATATATA [GTGCAC_negctrl_site467],10.1 ± 0.2
15,TATAATCATATACACGCATGTATAAAATTTAATACT [TGCATGCA_site700],8.96 ± 0.35
16,AAAAAAATAAAAAATATATAAATAATTAATACATGT [GTGCAC_negctrl_site633],8.62 ± 0.59
17,TGTAATAAATAGTACACACACACATATTTATATATC [CACACA_site6770],9.72 ± 0.23
18,TAAACAGACATATAAACACACATATAAACCGACATA [CACACA_site2478],9.4 ± 0.48
19,AACACGCGCAGACACACACACACACGCACATATATA [CACACA_site7104],10.3 ± 0.28
20,ATATATATATATATATGTACGTACTCAGTTATGCCT [XGTACX_site453],10.2 ± 0.29
